Source: PubChem BioAssay (NCI)
Several values for one entry are separate records, joined by “and”; a condition that tells them apart may be missing. Equal entries are not always repeated. About 83,000 compounds went through this panel and 20% of them were active in at least one assay; those are over-represented in the sample as a whole.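 Note: values are percent growth. 100 is the growth of untreated cells, values between 100 and 0 indicate rising inhibition; between -100 and 0 indicates cell death.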 Activity calls are given as the source filed them. Rule for the calls: active = growth percent below 10; inactive = the rest.

Each compound was assayed on KM12 colon (assay: NCI-60 one-dose screen, 48 h (100 = growth as untreated, 0 = no growth, -100 = all killed)). Settings: 10 µM unless noted.

SMILES | growth
CCCCCCCCCCCCCCCCC(C(=O)O)C(O)(CC(=O)O)C(=O)O (stereo not given) | 105% (inactive) and -34.4% (active)
CCCCCCCCCCCCCCCc1ccc(N)c(OC2OC(CO)C(O)C(O)C2O)c1 (stereo not given) | 100% (inactive)
O=C(CO)C(O)C(O)C(O)C(O)CO (stereo not given) | 106% (inactive) and 105% (inactive)
O=C(Cc1ccccc1)c1ccc(O)c(Cl)c1 | 51.4% (inactive)
NC(Cc1c[nH]c2ccccc12)C(=O)O (stereo not given) | 108% (inactive) and 109% (inactive)
O=C(O)/C=C\C(=O)Nc1cccc2ccccc12 | 89.8% (inactive) and 106% (inactive)
O=C(/C=C/c1ccccc1)c1ccccc1 | 33.3% (inactive)
OC1COC(OCc2ccccc2)C(O)C1O (stereo not given) | 105% (inactive)
CC[C@H](CC[C@@H](C)[C@H]1CC[C@H]2[C@@H]3CC=C4C[C@@H](O)CC[C@]4(C)[C@H]3CC[C@]12C)C(C)C | 106% (inactive) and 98.6% (inactive)
CC1=C/C(O)CC(=O)Cc2nc(co2)C(=O)N2CCC=C2C(=O)OC(C(C)C)C(C)/C=C\C(=O)NC/C=C\1 (stereo not given) | 95.1% (inactive)
COc1ccc(C(=O)CC(c2ccccc2)C(C#N)c2ccccc2)cc1 (stereo not given) | 79.9% (inactive)
CCCCOC(=O)/C=C\C(=O)NC(N)=O | 106% (inactive)
CC(C)NC(=O)N/C=C(\C#N)C(N)=O | 92.7% (inactive)
CC1CCC2(OC1)OC1CC3C4CC=C5CC(O)CCC5(C)C4CCC3(C)C1C2C (stereo not given) | 104% (inactive)
CCCCNc1ccc(Nc2ccccc2)cc1 | 66% (inactive)
